Measurements published in the supplement of paper PMC7411054.

Legend:
Conditions in all cases: treatment time: 24 h
A549-ACTB-RAB5A [1] = assay: lowest phenotypically active concentration; higher = less potent
In short: (§1)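 Cells from fifteen gene-edited reporter lines (A549, HepG2 and WPMY1) were treated for 24 h at 0.3, 1, 3 or 9 µM and imaged live, four wells per condition. Features were normalised per well to solvent control wells. A condition deviated if ≥3 of 4 wells passed the 95th percentile of control Euclidean distances and was reproducible if its median replicate Pearson correlation beat the 95th percentile of non-replicates; phenotypic activity needed both.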

A549-CANX-COX4 [2] = assay: as above
In short: as §1

A549-GM130-SQSTM1 [3] = assay: as above
In short: as §1

A549-TP53BP1-CLTA [4] = assay: as above
In short: as §1

A549-TUBA1B-RELA [5] = assay: as above
In short: as §1

A549-ACTB-RAB5A [6] = assay: phenotypically active (imaging signature differs from DMSO and reproducible) at any of 0.3-9 uM (binary (1 = active, 0 = inactive)); higher = active
In short: as §1

A549-CANX-COX4 [7] = assay: as above
In short: as §1

A549-GM130-SQSTM1 [8] = assay: as above
In short: as §1

A549-TP53BP1-CLTA [9] = assay: as above
In short: as §1

A549-TUBA1B-RELA [10] = assay: as above
In short: as §1

HepG2-ACTB-RAB5A = assay: as above
In short: as §1

HepG2-CANX-COX4 = assay: as above
In short: as §1

HepG2-GM130-SQSTM1 = assay: as above
In short: as §1

HepG2-TP53BP1-CLTA = assay: as above
In short: as §1

HepG2-TUBA1B-RELA = assay: as above
In short: as §1

WPMY1-ACTB-RAB5A = assay: as above
In short: as §1

WPMY1-CANX-COX4 = assay: as above
In short: as §1

WPMY1-GM130-SQSTM1 = assay: as above
In short: as §1

WPMY1-TP53BP1-CLTA = assay: as above
In short: as §1

WPMY1-TUBA1B-RELA = assay: as above
In short: as §1

O=C1c2c(O)ccc(O)c2C(=O)c2c(NCCNCCO)ccc(NCCNCCO)c21 [mitoxantrone]
≤ 0.3 µM: lowest phenotypically active concentration (A549-ACTB-RAB5A [1]) | lowest phenotypically active concentration (A549-CANX-COX4 [2]) | lowest phenotypically active concentration (A549-GM130-SQSTM1 [3]) | lowest phenotypically active concentration (A549-TP53BP1-CLTA [4]) | lowest phenotypically active concentration (A549-TUBA1B-RELA [5])
active: phenotypically active (A549-ACTB-RAB5A [6]) 1 | phenotypically active (A549-CANX-COX4 [7]) 1 | phenotypically active (A549-GM130-SQSTM1 [8]) 1 | phenotypically active (A549-TP53BP1-CLTA [9]) 1 | phenotypically active (A549-TUBA1B-RELA [10]) 1 | phenotypically active (HepG2-ACTB-RAB5A) 1 | phenotypically active (HepG2-CANX-COX4) 1 | phenotypically active (HepG2-GM130-SQSTM1) 1 | phenotypically active (HepG2-TP53BP1-CLTA) 1 | phenotypically active (HepG2-TUBA1B-RELA) 1 | phenotypically active (WPMY1-ACTB-RAB5A) 1 | phenotypically active (WPMY1-CANX-COX4) 1 | phenotypically active (WPMY1-GM130-SQSTM1) 1 | phenotypically active (WPMY1-TP53BP1-CLTA) 1 | phenotypically active (WPMY1-TUBA1B-RELA) 1

Cc1cc(/N=N/c2ccc(S(=O)(=O)Nc3ccccn3)cc2)c(N)cc1O
active: phenotypically active (A549-ACTB-RAB5A [6]) 1 | phenotypically active (A549-CANX-COX4 [7]) 1 | phenotypically active (A549-GM130-SQSTM1 [8]) 1 | phenotypically active (A549-TP53BP1-CLTA [9]) 1 | phenotypically active (A549-TUBA1B-RELA [10]) 1 | phenotypically active (HepG2-ACTB-RAB5A) 1 | phenotypically active (HepG2-CANX-COX4) 1 | phenotypically active (HepG2-GM130-SQSTM1) 1 | phenotypically active (HepG2-TP53BP1-CLTA) 1 | phenotypically active (HepG2-TUBA1B-RELA) 1 | phenotypically active (WPMY1-ACTB-RAB5A) 1 | phenotypically active (WPMY1-CANX-COX4) 1 | phenotypically active (WPMY1-GM130-SQSTM1) 1 | phenotypically active (WPMY1-TP53BP1-CLTA) 1 | phenotypically active (WPMY1-TUBA1B-RELA) 1
9 µM: lowest phenotypically active concentration (A549-ACTB-RAB5A [1]) | lowest phenotypically active concentration (A549-CANX-COX4 [2]) | lowest phenotypically active concentration (A549-GM130-SQSTM1 [3]) | lowest phenotypically active concentration (A549-TP53BP1-CLTA [4]) | lowest phenotypically active concentration (A549-TUBA1B-RELA [5])

Cc1ccc(C(=O)N(CCCN)[C@@H](c2oc3cc(Cl)ccc3c(=O)c2Cc2ccccc2)C(C)C)cc1
≤ 0.3 µM: lowest phenotypically active concentration (A549-ACTB-RAB5A [1]) | lowest phenotypically active concentration (A549-CANX-COX4 [2]) | lowest phenotypically active concentration (A549-GM130-SQSTM1 [3]) | lowest phenotypically active concentration (A549-TP53BP1-CLTA [4]) | lowest phenotypically active concentration (A549-TUBA1B-RELA [5])
active: phenotypically active (A549-ACTB-RAB5A [6]) 1 | phenotypically active (A549-CANX-COX4 [7]) 1 | phenotypically active (A549-GM130-SQSTM1 [8]) 1 | phenotypically active (A549-TP53BP1-CLTA [9]) 1 | phenotypically active (A549-TUBA1B-RELA [10]) 1 | phenotypically active (HepG2-ACTB-RAB5A) 1 | phenotypically active (HepG2-CANX-COX4) 1 | phenotypically active (HepG2-GM130-SQSTM1) 1 | phenotypically active (HepG2-TP53BP1-CLTA) 1 | phenotypically active (HepG2-TUBA1B-RELA) 1 | phenotypically active (WPMY1-ACTB-RAB5A) 1 | phenotypically active (WPMY1-CANX-COX4) 1 | phenotypically active (WPMY1-GM130-SQSTM1) 1 | phenotypically active (WPMY1-TP53BP1-CLTA) 1 | phenotypically active (WPMY1-TUBA1B-RELA) 1

Nc1ccc(-c2cccc3c(=O)cc(N4CCOCC4)oc23)cc1
3 µM: lowest phenotypically active concentration (A549-ACTB-RAB5A [1])
active: phenotypically active (A549-ACTB-RAB5A [6]) 1 | phenotypically active (A549-CANX-COX4 [7]) 1 | phenotypically active (A549-GM130-SQSTM1 [8]) 1 | phenotypically active (A549-TP53BP1-CLTA [9]) 1 | phenotypically active (A549-TUBA1B-RELA [10]) 1 | phenotypically active (HepG2-ACTB-RAB5A) 1 | phenotypically active (HepG2-CANX-COX4) 1 | phenotypically active (HepG2-GM130-SQSTM1) 1 | phenotypically active (HepG2-TP53BP1-CLTA) 1 | phenotypically active (HepG2-TUBA1B-RELA) 1 | phenotypically active (WPMY1-ACTB-RAB5A) 1 | phenotypically active (WPMY1-CANX-COX4) 1 | phenotypically active (WPMY1-GM130-SQSTM1) 1 | phenotypically active (WPMY1-TP53BP1-CLTA) 1 | phenotypically active (WPMY1-TUBA1B-RELA) 1
9 µM: lowest phenotypically active concentration (A549-CANX-COX4 [2]) | lowest phenotypically active concentration (A549-GM130-SQSTM1 [3]) | lowest phenotypically active concentration (A549-TP53BP1-CLTA [4]) | lowest phenotypically active concentration (A549-TUBA1B-RELA [5])

COc1cc(C(=O)N2CCC(N3CCN(C)CC3)CC2)ccc1Nc1ncc2c(n1)N(C)c1ccccc1C(=O)N2C
9 µM: lowest phenotypically active concentration (A549-TP53BP1-CLTA [4])
active: phenotypically active (A549-ACTB-RAB5A [6]) 1 | phenotypically active (A549-CANX-COX4 [7]) 1 | phenotypically active (A549-GM130-SQSTM1 [8]) 1 | phenotypically active (A549-TP53BP1-CLTA [9]) 1 | phenotypically active (A549-TUBA1B-RELA [10]) 1 | phenotypically active (HepG2-ACTB-RAB5A) 1 | phenotypically active (HepG2-CANX-COX4) 1 | phenotypically active (HepG2-GM130-SQSTM1) 1 | phenotypically active (HepG2-TP53BP1-CLTA) 1 | phenotypically active (HepG2-TUBA1B-RELA) 1 | phenotypically active (WPMY1-ACTB-RAB5A) 1 | phenotypically active (WPMY1-CANX-COX4) 1 | phenotypically active (WPMY1-GM130-SQSTM1) 1 | phenotypically active (WPMY1-TP53BP1-CLTA) 1 | phenotypically active (WPMY1-TUBA1B-RELA) 1
3 µM: lowest phenotypically active concentration (A549-ACTB-RAB5A [1]) | lowest phenotypically active concentration (A549-CANX-COX4 [2]) | lowest phenotypically active concentration (A549-GM130-SQSTM1 [3]) | lowest phenotypically active concentration (A549-TUBA1B-RELA [5])

NCC(=O)Nc1ccc(-n2nc(C(F)(F)F)cc2-c2ccc3c(ccc4ccccc43)c2)cc1
1 µM: lowest phenotypically active concentration (A549-ACTB-RAB5A [1]) | lowest phenotypically active concentration (A549-CANX-COX4 [2]) | lowest phenotypically active concentration (A549-GM130-SQSTM1 [3]) | lowest phenotypically active concentration (A549-TP53BP1-CLTA [4]) | lowest phenotypically active concentration (A549-TUBA1B-RELA [5])
active: phenotypically active (A549-ACTB-RAB5A [6]) 1 | phenotypically active (A549-CANX-COX4 [7]) 1 | phenotypically active (A549-GM130-SQSTM1 [8]) 1 | phenotypically active (A549-TP53BP1-CLTA [9]) 1 | phenotypically active (A549-TUBA1B-RELA [10]) 1 | phenotypically active (HepG2-ACTB-RAB5A) 1 | phenotypically active (HepG2-CANX-COX4) 1 | phenotypically active (HepG2-GM130-SQSTM1) 1 | phenotypically active (HepG2-TP53BP1-CLTA) 1 | phenotypically active (HepG2-TUBA1B-RELA) 1 | phenotypically active (WPMY1-ACTB-RAB5A) 1 | phenotypically active (WPMY1-CANX-COX4) 1 | phenotypically active (WPMY1-GM130-SQSTM1) 1 | phenotypically active (WPMY1-TP53BP1-CLTA) 1 | phenotypically active (WPMY1-TUBA1B-RELA) 1
